Compound activity as filed in PubChem.
This is a sample that favours compounds with a hit; in the whole collection about 4.8% have one here.
ssDAF12 agonist – S. stercoralis DAF-12 activation, primary screen; HEK293 ssDAF-12/GRIP1 lit1-tk-luc reporter, luminescence; % of 3 µM dafachronic acid response; activation, % at 6.8 µM; 370,000 tested, 1% active; AID 652126;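 active means activation above the mean over all tested compounds plus 3 SD, cut at about 0.9% in these data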;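 further: 0% = DMSO-only wells and 100% = 3 µM delta7-dafachronic acid wells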
hcDAF-12 act – H. contortus DAF-12 activation, primary screen. HEK293 hcDAF-12 lit1-tk-luc reporter, luminescence; 0% DMSO, 100% Δ7-dafachronic acid. activation, % at 6.8 µM. 370,000 tested, 1.4% active;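 active means activation above the mean of all tested compounds plus 3 SD, cut at about 5.5% in these data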;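 further: 100% = response to 3 µM Δ7-dafachronic acid high control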
hgDAF-12 ag – activates the H. glycines DAF-12 receptor ligand-binding domain | HEK293 GAL4-hgDAF12 UAS-luciferase reporter, agonist luminescence; normalized to butyrate control | activation, % at 6.8 µM | 370,000 tested, 1.8% active | AID 687014;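 active means activation above a cutoff set at the mean of all screened compounds plus 3 SD, cut at about 10% in these data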;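 further: 0% = DMSO wells and 100% = sodium butyrate wells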
DAX1 inh-1 – inhibits human nuclear receptor DAX1; P51843; 340,000 tested, 0.99% active; HEK293 Gal4-DAX1 luciferase reporter, luminescence; inhibition, % at 6.75 µM; AID 504766;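 active means inhibition above the mean over all tested compounds plus 3 SD, cut at about 4.2% in these data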;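 further: 0% = DAX1-transfected cells with DMSO and 100% = empty-vector control cells with DMSO; inhibition shows as a rise in luminescence from relieved DAX1 repression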
Target sequence (P51843 207-470 limits assumed): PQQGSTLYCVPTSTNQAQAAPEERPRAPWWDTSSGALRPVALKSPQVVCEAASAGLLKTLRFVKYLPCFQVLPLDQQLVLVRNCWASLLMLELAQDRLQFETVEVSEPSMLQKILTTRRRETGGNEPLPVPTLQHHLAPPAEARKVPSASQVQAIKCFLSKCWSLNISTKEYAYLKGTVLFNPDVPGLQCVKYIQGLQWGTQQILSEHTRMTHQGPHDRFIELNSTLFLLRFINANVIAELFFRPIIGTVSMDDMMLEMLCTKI
SMARCA2 activ – activators of SMARCA2 function. AID 652017. activation, % at 9.1 µM. MG213 cells, MMTV-luciferase reporter, dexamethasone, overnight. 370,000 tested, 1% active; in the data active means activation above about 7.8%;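 further: 0% = vehicle wells and 100% = reference activator wells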
DAX1 inh-2 – inhibitors of DAX1 repression of SF-1 activated StAR promoter; 370,000 tested, 1.1% active; HEK293T StAR-luciferase reporter, SF-1/DAX-1 repression relief; inhibition, % at 6.8 µM;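 active means inhibition above the mean over all tested compounds plus 3 SD, cut at about 3.6% in these data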;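 further: 0% = DAX-1 cells with DMSO and 100% = cells lacking DAX-1 with DMSO; higher inhibition means more luminescence from relief of DAX-1 repression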
LXRb hcDAF ctr – LXR-beta agonism as hcDAF-12 counter-screen; HEK293 Gal4-LXR tk-luc reporter, luminescence, 24 h; normalized: DMSO 0%, positive control 100%; shares compounds with hcDAF-12 act; AID 743027; 3,400 tested, under 10 active; activation, % at 6.8 µM;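 active means mean percent activation of the reporter above a cutoff set as the average over tested compounds plus their standard deviation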
hcDAF12 conf – confirmation of H. contortus DAF-12 agonists; 3,400 tested, 61% active; shares compounds with hcDAF-12 act; activation, % at 6.8 µM; HEK293 hcDAF-12 lit1-tk-luc reporter, luminescence; % of Δ7-dafachronic acid response;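 active means mean activation across triplicate tests above the threshold derived from the earlier primary screen, cut at about 5.5% in these data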;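 further: 0% = DMSO only wells and 100% = 3 µM Δ7-dafachronic acid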
hgDAF12 ag – confirmation of H. glycines DAF-12 agonists. shares compounds with hgDAF-12 ag. 3,300 tested, 80% active. AID 743050. HEK293 GAL4-hgDAF12 luciferase reporter, agonist mode; percent of butyrate response. activation, % at 6.8 µM;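 active means mean activation over triplicate wells above the hit cutoff derived from the earlier primary screen, cut at about 11% in these data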;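 further: 0% = DMSO low control and 100% = 2 mM sodium butyrate high control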
LXRb DAF12 ctr – activates human LXR-beta, counter-screen for DAF-12 agonists | shares compounds with hgDAF-12 ag | HEK293 Gal4-LXR luciferase reporter, 24 h | activation, % at 6.8 µM | 3,300 tested, under 10 active | AID 743051;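 active means mean activation of the triplicate above a set limit carried over from the primary screen, none filed active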
An asterisk follows results filed as active; nt = no result given.

SMILES	ssDAF12 agonist	hcDAF-12 act	hgDAF-12 ag	DAX1 inh-1	SMARCA2 activ	DAX1 inh-2	LXRb hcDAF ctr	hcDAF12 conf	hgDAF12 ag	LXRb DAF12 ctr
c1ccc(SCc2nc3ccccc3s2)nc1	4.5*	15*	14*	3	6	2	1	7.8*	16*	1
Cc1ccccc1Oc1ccc2c(c1)[C@@H]1C[C@H](N(C)C(=O)Nc3cc(Cl)cc(Cl)c3)[C@H]([C@H](C)O)C(=O)N1CC2	-1	-1	4	3	-4	-3	nt	nt	nt	nt
COc1cccc(C(=O)Cn2c(=N)n(C)c3ccccc32)c1	3.2*	18*	17*	-1	5	3	2	17*	20*	1
Nc1nc(Nc2ccccc2)nc2ccccc12	1.7*	9.9*	15*	0	-2	3.6*	1	5	16*	1
COC(=O)c1cc(S(=O)(=O)Nc2cccc(-c3ccno3)c2)c[nH]1	-2	-3	-3	-1	-3	-2	nt	nt	nt	nt
CCCC1CCC2(CCC(=O)N2CCSc2ccccc2)CC1 (stereo not given)	-1	3	0	nt	1	0	nt	nt	nt	nt
C/C(=N\Nc1nncc2ccccc12)c1ccc(O)cc1	1	7.0*	16*	-1	-2	2	1	4	9	1
O=C(CSc1cn(Cc2ccccc2)c2ccccc12)Nc1nccs1	1.1*	9.7*	24*	2	1	8.9*	1	8.9*	18*	1
Oc1ccc(-c2csc(-c3c[nH]c4ccccc34)n2)c(O)c1	2.7*	8.3*	14*	3	5	3	1	9.2*	17*	1
NS(=O)(=O)c1ccc(CCNC(=O)Cc2ccccc2[N+](=O)[O-])cc1	0	3	-3	0	-2	0	nt	nt	nt	nt
Cn1/c(=N/N=C/c2ccccn2)sc2ccccc21	1	8.2*	23*	nt	7	3	1	7.1*	18*	1
Cc1cccc(-n2ncc3c(N4CCC(C)CC4)ncnc32)c1	0	6.6*	24*	3	3	7.6*	2	6.2*	13*	1
COc1ccccc1C(=O)CC(=O)c1ccccc1	1.5*	6.7*	11*	2	4	1	1	11*	nt	nt
Cc1ccc2nc3n(c(=O)c2c1)-c1ccc(Cl)cc1C(=O)NC3Cc1ccccc1 (stereo not given)	-1	2	0	nt	-2	-1	nt	nt	nt	nt
O=c1cc(-c2ccccc2)[nH]c2nc3ccccc3n12	1.5*	11*	14*	1	4	3.7*	2	15*	19*	1
O=C(Nc1nccs1)c1ccc(-c2ccc(Cl)cc2)o1	1.3*	6.6*	17*	4.6*	3	4.3*	2	4	22*	1
CC(C)(C)NS(=O)(=O)c1ccc(NC(=O)Cc2ccccc2[N+](=O)[O-])cc1	-1	1	-2	0	0	-1	nt	nt	nt	nt
Cc1ccccc1-c1noc(-c2ccc(O)cc2)n1	1	6.9*	18*	1	-1	3	1	4	16*	1
Nc1ccc2nn(-c3ccc(F)cc3)nc2c1	2.3*	14*	16*	4.3*	4	2	1	2	16*	1
N#Cc1cc2ccccc2nc1SCc1ccccn1	4.7*	20*	17*	2	7	4.3*	1	9.2*	16*	1
Cc1ccc(C(=O)Nc2nc3c(s2)CCCC3)o1	0	11*	13*	2	2	3.8*	2	7.0*	16*	1
Cc1ccsc1C(=O)Nc1nc2ccccc2[nH]1	1.1*	10*	17*	-2	-1	4.5*	1	10*	17*	1
O=C1NC(=Nc2ccccc2)S/C1=C\c1cccnc1	-2	-1	-1	0	-5	1	nt	nt	nt	nt
O=c1c2ccccc2oc2cc(NCCCn3ccnc3)ccc12	1.2*	7.2*	14*	1	7	3.7*	1	5	17*	1
Cc1cc(-c2ccc(N3CCOCC3)cc2)nc2ccccc12	0.9*	15*	20*	1	0	3	1	7.9*	14*	1
SMILES	ssDAF12 agonist	hcDAF-12 act	hgDAF-12 ag	DAX1 inh-1	SMARCA2 activ	DAX1 inh-2	LXRb hcDAF ctr	hcDAF12 conf	hgDAF12 ag	LXRb DAF12 ctr
CC(=O)Nc1cccc(NC(=O)CCc2ccccc2)c1	-1	-1	1	1	1	0	nt	nt	nt	nt
O=C(Nc1cccc(C(=O)N2CCOCC2)c1)C1CCCCC1	-1	1	1	nt	1	0	nt	nt	nt	nt
O=C(Nc1nc2c(s1)CCCC2)c1ccc(Br)o1	1.3*	13*	16*	0	1	2	2	10*	18*	1
COc1cc2ccccc2cc1C(=O)Nc1ccc(C)cc1	1.0*	17*	19*	5.9*	2	1	1	12*	20*	1
O=C(NCCc1c[nH]c2ccccc12)/C(=C\c1cccnc1)NC(=O)c1ccco1	0	0	-2	0	-1	0	nt	nt	nt	nt
COc1ccc2nc(NC(=O)c3cccc(N4C(=O)CCC4=O)c3)sc2c1	-1	2	0	-1	0	0	nt	nt	nt	nt
O=C(NCc1ccccc1)c1cc(C2CCCCN2C(=O)c2ccccc2)on1 (stereo not given)	-1	-2	-1	nt	2	-2	nt	nt	nt	nt
Cc1ccc(NC(=O)CSCc2ccco2)cc1	1.3*	8.0*	17*	1	7	0	1	4	13*	0
Cc1ccc2nc(-c3ccccn3)oc2c1	2.8*	12*	14*	0	-1	3	1	15*	24*	1
O=C(NCCc1ccccc1F)C1CC(=O)N(c2cccc(C(F)(F)F)c2)C1 (stereo not given)	-1	0	1	0	-2	-1	nt	nt	nt	nt
CCN(CC)CCN(Cc1cc2cc3c(cc2[nH]c1=O)OCO3)C(=S)NCCOC	0	-3	-2	0	-2	0	nt	nt	nt	nt
Cc1cc(C(=O)NCCCN(C)C)c2ccccc2n1	-1	-1	0	2	0	0	nt	nt	nt	nt
